37 molecules from PubChem BioAssay (NCI) can be followed below.

The structures appear in SMILES notation. The panel holds about 83,000 compounds, 20% with a hit somewhere; the sample as a whole holds those more often.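 In brief: 96-well plates, 48 h treatment, single concentration, percent growth endpoint.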 Unmarked numbers belong to inactive results. Calls of active or inactive are those of the source. How the source made its calls: active means growth percent below 10; inactive means the rest.

This experiment relates to HL-60(TB) leukemia. Description: NCI-60 one-dose screen, 48 h (100 = growth as untreated, 0 = no growth, -100 = all killed). Conditions: 10 µM unless noted.
Consider `CNC1=C(Br)C(=O)c2c(C(=O)OC)c(C)nc(C)c2C1=O`, for which the growth is 24.5%.
Take `CC1(C)c2[nH]c3ccccc3c2C[C@]2(C)[C@H]3C(=O)C=C4[C@@H]5C[C@@](C)(C(N)=O)CC[C@]5(C)CC[C@@]4(C)[C@]3(C)CC[C@@H]12`: the growth was 59.9%.
Turning to `NCc1cn2cc(Cl)sc2n1`, the growth was 129%.
Take `NS(=O)(=O)c1ccc(N2CC(c3nc4ccccc4[nH]3)CC2=O)cc1` (configuration not stated): the growth is 99.4%.
For `CN(CC(=O)N(Cc1ccc(C2CCCCC2)cc1)c1ccc(C(=O)NO)cc1)S(=O)(=O)c1c(F)c(F)c(F)c(F)c1F`, the growth was 43.6%.
Regarding `OC(c1ccccc1)c1ccccn1` (configuration not stated), the growth was 99.9%.
As for `c1ccc(-c2cn3nc(-c4c[nH]c5ccccc45)sc3n2)cc1`, the growth was 95.1%.
Then `Cc1ccc(C(=O)Nc2nc3c(s2)CN(Cc2ccccc2)CC3)cn1`, with 92.6%.
Turning to `COc1ccc2nc(-c3cc(-c4cc(OC)c(OC)c(OC)c4)n[nH]3)[nH]c2c1`, the growth was -38.7% (active).
Then `COc1cc(Cl)cc(-c2nn(-c3cccc(NC(=O)Nc4cc(C(F)(F)F)cc(C(F)(F)F)c4)c3)cc2-c2ccncc2)c1`, with -20.1% (active).
Then `Nc1ccc2c(c1)Cc1cc(NC(=O)C(F)(F)F)ccc1-2`, with 98.4%.
As to `CN(C)c1nc(N)nc(Cn2c(-c3nonc3N)nc3ccccc32)n1`, the growth was 94.2%.
Consider `CC(C)(C)[Si](C)(C)OC1[C@@H](O[Si](C)(C)C(C)(C)C)[C@@H](CNC(=O)NC(=O)NC(=O)CCl)O[C@H]1n1cnc2c(NC(=O)Nc3ccccc3)ncnc21` (some centres not stated), for which the growth is 19.7%.
Take `COC(=O)c1c2c(c[n+]([O-])c1C)C(=O)C=CC2=O`: the growth is 28.1%.
On to `NC(=O)c1ccccc1OCC(=O)Nc1ccc(Cl)c(Cl)c1`, for which the growth is 86.4%.
`CCCCCCCCCCCC(c1ccccc1)[N+](C)(C)C` (configuration not stated): the growth is -30.5% (active).
For `COCc1nc2ccccc2[nH]1`, the growth was 96.5%.
For `CCOC(=O)c1cc(C(=O)c2ccc(Br)cc2)n2cc(C)cc(C)c12` the value was 103%; for `Cc1cccc2c1S/C(=C/c1ccc([N+](=O)[O-])cc1)C2=O`, 101%.
For `O=C(Cc1c(F)cccc1Cl)Nc1ccc(S(=O)(=O)Nc2ncccn2)cc1`, the growth was 120%.
As for `c1ccc2c(c1)ncn2-c1nc2ccccc2n2c1nc1ccccc12`, the growth was 102%.
On to `C[C@@H]1C[C@H]2C(=O)O[C@@H](C)[C@H](NC(=O)[C@H](Cc3cc(F)cc(F)c3)NC(=O)Nc3ccc(C4CC4)cc3F)C(=O)N3CCC[C@H]3C(=O)N3CCCC[C@H]3C(=O)N[C@@H](C)C(=O)N2C1`, for which the growth was 20.9%.
With `CCCCCCNC(=O)Oc1ccc(/C(=C(/C)Cc2ccc(OC)cc2)c2ccc(OCCN3CCCCC3)cc2)cc1`, the growth is 57.9%.
As for `O=C(O)c1cn(C2CC2)c2cc(N3CCN(Cc4ccc5ccccc5c4O)CC3)c(F)cc2c1=O`, the growth is 69.7%.
For `COc1cc2c(Nc3ccc(Br)cc3F)ncnc2cc1OCC1CCN(C)CC1`, the growth is 0.964% (active).
In the case of `C[C@H]1[C@@H]2[C@H]3CC[C@@H]4[C@@]5(C)Cc6c([nH]c7ccccc67)C(C)(C)[C@@H]5CC[C@@]4(C)[C@]3(C)CC[C@]23CO[C@]1(C)[C@@H](C(=O)/C=C/c1ccccn1)C3`, the growth is 72.4%.
Then `Cc1c(C(=O)O)c(=O)n(-c2ccccc2)n1C`, with 109%.
For `COc1ccc2c(c1)C(=O)CC(c1ccccc1OC)O2` (configuration not stated) the value was 88.2%; for `CCO/C=N/NC(=O)c1ccncc1`, 102%; for `Cc1cc(C)c(NC(=O)c2sc3nc4c(cc3c2N)CN(Cc2ccccc2)CC4)c(C)c1`, -10.3% (active).
Then `Clc1cc(Cl)c(Cl)nn1`, with 69.7%; and `COc1ccc(Br)cc1NC(=O)Nc1cccc2c1ccn2Cc1ccnc(N)c1`, with 10.5%; and `CN1CCN(C(=O)[C@]23CCC(C)(C)C[C@H]2C2=CC[C@@H]4[C@@]5(C)C/C(=C/c6cccnc6)C(=O)C(C)(C)[C@@H]5CC[C@@]4(C)[C@]2(C)CC3)CC1`, with -32.4% (active).
In the case of `COc1cc(/C=C\C(C)=N\Nc2ccccc2)ccc1O`, the growth was 3.74% (active).
Consider `O=c1ccc2nc(-c3ccccn3)nn(-c3ccccc3)c-2c1`, for which the growth was 31.1%.
On to `Cc1cccc2c(=O)c3c(sc12)c(NCCNCCO)nc1ccccc13`, for which the growth is -58.4% (active).
Then `C1=C(c2ccccc2)C(c2ccc(OCCN3CCCCC3)cc2)Oc2ccccc21` (configuration not stated), with 62.7%.
